Screening data: PubChem BioAssay, several laboratories
This is a sample that favours compounds with a hit; in the whole collection about 4% have one here.
GDH-TPI inh: GDH-TPI coupling enzyme inhibitors, primary screen, artefact control for M. tuberculosis FBA inhibitor project, biochemical, absorbance, full deck; GDH-TPI coupled enzyme counterscreen, NADH absorbance; inhibition, % at 4.8 µM; 360,000 tested, 1.2% active; in the data active = inhibition above about 30%
Rv3671c inh: Rv3671c serine protease inhibitors, primary screen, biochemical, fluorescence polarization, M. tuberculosis H37Rv | P9WHR9 | inhibition, % at 5.96 µM | 320,000 tested, 0.048% active; in the data active = inhibition above about 38%;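 also: extracellular domain of Rv3671c used as enzyme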
Mtb bLac sens: beta-lactam sensitization of Mtb H37Rv, H37Rv; M. tuberculosis H37Rv growth with meropenem, percent inhibition; inhibition, % at 25 µM; 330,000 tested, 0.27% active; call rule not given here;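 also: growth measured after seven days incubation then overnight dye step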
RecA intein inh: Mtb RecA intein splicing inhibitors, primary screen, biochemical, fluorescence, HTS. inhibition, % (test concentration not listed). 290,000 tested, 0.75% active. cell-free RecA intein splicing. AID 2221, 2009; in the data active = inhibition above about 30%; inconclusive = no clear call, values can overlap the other calls
Target sequence (P9WHJ3 whole entry, looked up): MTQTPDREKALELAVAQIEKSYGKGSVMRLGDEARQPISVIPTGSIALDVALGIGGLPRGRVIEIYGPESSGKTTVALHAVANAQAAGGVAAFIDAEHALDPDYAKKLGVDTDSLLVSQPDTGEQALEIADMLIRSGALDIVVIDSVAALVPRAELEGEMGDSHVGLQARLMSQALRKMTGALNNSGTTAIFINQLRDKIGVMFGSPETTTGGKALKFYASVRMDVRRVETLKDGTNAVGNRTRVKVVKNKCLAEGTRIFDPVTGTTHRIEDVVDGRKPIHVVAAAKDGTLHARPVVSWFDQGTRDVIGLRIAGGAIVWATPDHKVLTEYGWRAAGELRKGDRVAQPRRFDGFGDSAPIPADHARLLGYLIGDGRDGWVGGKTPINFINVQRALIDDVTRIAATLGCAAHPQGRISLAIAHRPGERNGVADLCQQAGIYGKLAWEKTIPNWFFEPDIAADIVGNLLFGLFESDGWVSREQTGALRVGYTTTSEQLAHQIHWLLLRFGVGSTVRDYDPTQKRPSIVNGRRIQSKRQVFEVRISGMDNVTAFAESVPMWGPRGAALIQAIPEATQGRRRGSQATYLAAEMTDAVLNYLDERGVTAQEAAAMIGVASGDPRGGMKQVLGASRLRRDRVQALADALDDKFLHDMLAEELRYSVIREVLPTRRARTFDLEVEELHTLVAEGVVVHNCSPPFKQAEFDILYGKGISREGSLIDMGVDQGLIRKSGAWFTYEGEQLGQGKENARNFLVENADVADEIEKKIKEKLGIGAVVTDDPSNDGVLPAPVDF
Mtb FBA inh: Mtb FBA enzyme inhibitors, primary screen, biochemical, fluorescence, strain H37Rv; AID 588726, 2011; inhibition, % at 1 µM; purified M. tuberculosis FBA, fluorescence read-out; Fructose-bisphosphate aldolase (Mycobacterium tuberculosis (strain ATCC 25618 / H37Rv)), …; 360,000 tested, 2.3% active; in the data active = inhibition above about 27%
UGM FP inh: M. tuberculosis UGM enzyme inhibitors, primary screen, biochemical, fluorescence polarization, single point; 320,000 tested, 0.06% active; AID 504406, 2011; inhibition, % at 10 µM; purified UGM, fluorescence polarization probe displacement; UDP-galactopyranose mutase (Mycobacterium tuberculosis (strain ATCC 25618 / H37Rv)), …; in the data active = inhibition above about 10%, passing the limit was not always enough; inconclusive = no clear call, values can overlap the other calls
A number is an active result; 0 = inactive; ? = inconclusive; - = no result given; + = active, no number.

SMILES	GDH-TPI inh	Rv3671c inh	Mtb bLac sens	RecA intein inh	Mtb FBA inh	UGM FP inh
O=C(N/N=C/c1ccc(N2CCOCC2)s1)c1ccc(NS(=O)(=O)c2cccs2)cc1	45	0	0	0	0	0
CCOc1cc(C(=O)OCC(=O)Nc2cccc(S(=O)(=O)NC3=NCCCCC3)c2)cc(OCC)c1OCC	0	0	0	-	0	0
N#Cc1nc(-c2ccc(Cl)cc2)oc1NCC1CCCO1 (stereo unspecified)	0	0	0	0	154	0
COc1ccc(-c2nc(C#N)c(N3CCCCCC3)o2)cc1	0	0	0	0	194	0
N=c1c(C(=O)NCc2ccc(F)cc2)cc2c(=O)n3ccccc3nc2n1CC1CCCO1 (stereo unspecified)	0	0	0	0	+	0
COc1cc(/C=N/NC(=O)c2nnn(-c3nonc3N)c2C(C)C)ccc1O	32	0	0	0	0	0
Cc1cc(C(=O)N/N=C/C=C/c2ccc3c(c2)OCO3)n[nH]1	50	0	0	0	0	0
Cc1ccc(S(=O)(=O)CCC(=O)OC2CC(C)OC2=O)cc1 (stereo unspecified)	0	0	0	-	0	0
CC(C)(C)c1ccc(-c2nc(C#N)c(NCc3ccncc3)o2)cc1	0	0	0	0	0	0
Cc1ccc(-c2[nH]ncc2C(=O)c2ccccc2C)c(O)c1	0	0	0	0	0	0
Cc1ccc(/C=C(\C#N)C(=O)Nc2c(C)cccc2C)s1	45.0	0	0	0	0	0
Cc1ccc(C(=O)OCC(=O)NCC2CCCO2)c(C)c1 (stereo unspecified)	0	0	0	0	0	0
Cc1c(C(=O)N2CCCCC2)sc(NC(=O)c2ccco2)c1C#N	40	0	0	0	0	0
O=C1C(=C(I)I)c2ccccc2-c2ccccc21	0	-	-	-	0	-
Cc1cc(OCC(=O)N2CCC(C(=O)O)(c3ccccc3)CC2)c2c(C)c(C)c(=O)oc2c1	0	0	0	0	64	0
Cc1ccc(NS(=O)(=O)c2coc(C(N)=O)c2)cc1F	0	0	0	0	0	0
COc1ccc(-c2csc(C(O)c3ccc(F)c(OC)c3)n2)cc1 (stereo unspecified)	0	-	-	-	0	-
Cc1nc(-c2ccccc2)sc1-c1ccnn1C	0	0	0	0	124	0
COc1ccc(N=C(C)C2=C(O)c3ccccc3C2=O)cc1	36.4	0	0	0	0	0
Cc1ccc(C(=O)NCCn2c(N)c(C#N)c3nc4ccccc4nc32)cc1	0	0	?	0	161	0
COC(=O)C1=C(C)OC(N)=C(C#N)C1c1c(C)nn(-c2ccccc2)c1Cl (stereo unspecified)	0	0	0	0	0	0
CCCCc1cc(=O)oc2cc(OCC(=O)N3CCC(C(N)=O)CC3)ccc12	0	0	0	0	0	0
COc1ccc(-c2cc(C(F)(F)F)nc(SCC(=O)NCc3cnn(C)c3C)n2)cc1OC	0	0	0	0	0	0
COc1ccc([C@@H]2[C@@H]3C(=O)N(C(C)(C)C)C(=O)[C@@H]3[C@]3(C)C(=O)N(c4cccc(Br)c4)C(=O)N23)cc1	0	0	0	0	0	0
COc1ccc(C(=O)OCC(=O)NCc2ccc3c(c2)OCO3)cc1S(=O)(=O)N1CCOCC1	0	0	0	-	0	0
SMILES	GDH-TPI inh	Rv3671c inh	Mtb bLac sens	RecA intein inh	Mtb FBA inh	UGM FP inh
CC(C)CC(=O)OC(C)(C)[C@@H]1Cc2c(ccc3ccc(=O)oc23)O1	0	0	0	-	181.6	0
CC1(C)CC(=O)C2=C(C1)c1c(ccc3ccccc13)NC2c1ccc(OCC(=O)O)cc1 (stereo unspecified)	0	0	0	0	+	0
O=S(=O)(c1ccc(Cl)cc1)N1CCN(C(=S)NCC2CCCO2)CC1 (stereo unspecified)	0	0	0	0	0	0
Cc1ccc(N=C2NC(=O)/C(=C\c3ccsc3)S2)c(C)c1	33	0	0	0	0	0
C/C(=N\Nc1ccccn1)c1ccc(Br)s1	38	0	0	0	0	0
C=CCNC(=O)/C(=C\C=C\c1ccccc1)NC(=O)c1ccc(OCCCC)cc1	35.3	0	0	0	0	0
CCC1(C)Cc2ccccc2-c2nc(NCCO)[nH]c(=O)c21 (stereo unspecified)	0	0	0	0	171	0
N#CC1C(=O)Nc2cccnc21 (stereo unspecified)	0	-	-	-	+	-
CC1=C(C#N)C(c2ccc(O)cc2)C2=C(CCCC2=O)N1 (stereo unspecified)	0	0	0	0	0	0
COc1ccc(-c2nc(C#N)c(NC(C)C)o2)cc1	0	0	0	0	190	0
COc1cc(NCc2ccccc2O)c2ncccc2c1	0	-	-	0	0	-
CC(C)(C)C(=O)N1CCN(c2ccc3c(c2)C2CC3CCN2C(=O)OCc2ccccc2)CC1 (stereo unspecified)	-	-	-	-	0	-
O=C(O)c1cc(-c2cccnc2)nc2ccccc12	0	0	0	0	0	0
N[C@@H]1CCCC[C@H]1N.O=C(O)C(=O)O.[Pt]	-	0	0	50	-	0
O=C(NCCCN1CCCC1=O)c1sc2ccccc2c1Cl	0	0	0	0	0	0
CN1OC[C@@H]2CN[C@H](c3cccc(-c4ccc(C#N)cc4)c3)C[C@@H]21	0	-	-	-	0	-
O=C(CSc1cccc2cccnc12)N/N=C/c1ccc(F)cc1	0	0	0	0	0	0
CCCc1cc(=O)[nH]c(SCC(=O)N2c3ccccc3CC2C)n1 (stereo unspecified)	0	0	0	-	0	0
COc1cccc(NC2=C(Cl)C(=O)OC2OC(=O)c2ccco2)c1 (stereo unspecified)	0	0	0	35	0	0
COc1cc(C2Nc3ccc4ccccc4c3C3=C2C(=O)CC(C)(C)C3)ccc1OCC(=O)O (stereo unspecified)	0	0	0	0	121	0
COc1ccccc1-c1cc(C(=O)N/N=C/c2ccc(C)o2)c2ccccc2n1	49	-	-	0	0	-
O=C(CCCSc1nc(-c2ccco2)cc(C(F)(F)F)n1)NCc1cccs1	0	0	0	-	0	0
Cc1nn(-c2cccc(Cl)c2)c2nc(-c3ccco3)cc(C(=O)O)c12	0	0	0	0	0	0
CCC(=O)OCc1cc(=O)oc2ccc3ccccc3c12	0	0	0	0	170	0
COc1cc(/C=N/NC(=O)c2ccc(Cl)c(S(N)(=O)=O)c2)ccc1OCC(N)=O	43	0	0	0	0	0
